Reference: the OligoGym collection

What follows are sequences tested against SPRR2B (assay: pooled miR-30 sensor sort-seq; sequence = guide strand). Conditions: shRNA.

| Sequence | sensor-assay potency score (higher = more potent) |
| --- | --- |
| TTGCACAGGTGGTAGAAGCTCA | -0.478 |
| TGAAGCTCTGGGAACTGACAAA | -1.43 |
| TCCATGATAAGCTTTGATGAGA | -1.51 |
| TTAGAAAGGAAACCTTTTGCTA | -0.743 |
| TATGAATCCATGATAAGCTTTG | -0.839 |
| TCTGGGAACTGACAAAGCCAAG | -1.68 |
| TCTTTCTGCTGAAGCTCTGGGA | -0.772 |
| TAAGGGGAAAGAAGCTCCCTAT | -0.405 |
| TTCCCAGGCACACAGCTGCAGC | -1.61 |
| TTGCTATCAGGGAACATCATGG | -0.524 |
| TTTGCTATCAGGGAACATCATG | -1.04 |
| ATACTTTGGCTGGCAGGGTGGG | -1.37 |

These sequences were tested against SPSB2 in the same assay as above. Conditions: shRNA.

| Sequence | sensor-assay potency score (higher = more potent) |
| --- | --- |
| TTGACCTCGATGTTCTCTGAAC | -1.03 |
| TTGCTCTGATGGTACAGCTTCC | -0.719 |
| TCTCTCTGGCACCTCCAGCTGC | -1.35 |
| TTCTCTGAACAGTCTTTGGGGT | -0.466 |
| TTGATTTCCGCAGAGCTTGGGT | -0.0773 |
| TAGCAGACTGTCATAGCCTTGA | -0.29 |
| TTTGGGGTTCCAACCGTGGCGC | -1.17 |
| ATGTTCTCTGAACAGTCTTTGG | -1.78 |
| TTGTGGCGCACACACAGGCGGC | -1.68 |
| TTGAATAGCCCCTCTTACCCCG | -0.468 |
| TAGCGTAGCCCAGAGTTCCCTC | -0.633 |
| TAGTGGTCAGTCTGCAGCGGGG | -1.67 |
